The values below come from the supplement of paper PMC6555819.

In one assay the test system is THRa:RXRa (NR concentration 90 nM, RXRa partner concentration 90 nM). Description: PBM binding z-score (relative to random genomic background probes); higher = stronger binding; sequences stand for … in GC…GCGATTGACAGCGTAGAATGAAGG
An outline of the steps:
(§1)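 Ligand-free nuclear receptor dimers were applied to custom Agilent 4×180K protein-binding microarrays whose double-stranded probes carried direct-repeat seeds, single-nucleotide variants, half-site ablations and random human genomic background sequences in 34-nt variable regions. Incubation lasted 1 h. Binding z-scores were computed against the random background probes from regression-normalized fluorescence.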
In turn, ATCGAAATGTCGAGGTGAGTATAGAGAAAGGGAA displayed a PBM binding z-score of 1.24.
Regarding ACTAGCAGGCCCAGTTTGGGTCACTCAAACAAAG, the PBM binding z-score came out at 1.72.
In turn, CCTAGTTGGTCGGGAGGTCACACACCGGATATGA registered a PBM binding z-score of 3.56.
Consider ATCTCTAGGTAAAGACAGTTCAGTGAATGCAAAT, for which the PBM binding z-score was 1.05.
On the same count and under the same terms, for CCGATTGGGGCAAGGTTACCATAACGCACAGCCA the value was 1.2; for GCTGTTAGGTCAACTGATGGTCAGCTAAAGCTCG, 3.62.
Same read-out and setting: for AGAATGAGGTTATACGTAGTTCAGGGAAGAAAGT the value was 2.55; for CCTTGTTGGTCAAGGTCACACACGCTATAGGTAC, 4.31.
Consider CGTCCAAGGTCAGAGAGGTCAGTTAATGCCGAGT, for which the PBM binding z-score is 4.39.
In turn, TCGAGTAGGTCAGGGGCATTCAGAATGGCGTCGA registered a PBM binding z-score of 1.6.
On the same count and under the same terms, for GCAGACAGGTGAAACGCAGGAAACTCAGGGTGGC the value was 0.142.
Still for that read-out and setting: for ACTCGGAGAACAAAGGTCAGAGCTACGCCAGTGA the value was 2.76; for ATCTCTAGGTAAAGATAGATCAGTGAATGCAAAT, 0.0339; for CGTCCAAGGGCAAAGGTCAGTGAAGAGATGACGG, 3.45.
On to TCTCGGAGGACACGAACGGTCAGAGCTCGACATC, for which the PBM binding z-score stood at 1.44.
Regarding GCGACTGGGGTATCAGCAGGTTACCATAACTTAA, the PBM binding z-score is 1.82.
Same read-out and setting: under ATCTCTAGGTAAAAAGTTCAGTGAAAGAGAGGAC stands 1.22; under CTCGAAAGGTCGGTTAAGGTGAGTATACGGATAA, 4.88.
Turning to GCTGCTAGGTCAGGTTGGTCACCTAACGGGTACG, the PBM binding z-score turned out to be 2.17.
The same measure, in the same setting: for GGAACGAGGGCAAAGTTGATAGCATCTGTCGACG the value was 1.25; for CCTTACGGGTGACTGACAGGTTATAGCATTTGGA, 0.72; for AATCCAGGGTCATCGTAGGCCAGAGTACGCACAG, 4.55.
In turn, ACTAGCAGGCCAAGTCTGGGTCACTCAAACAAAG showed a PBM binding z-score of 2.35.
The same measure, in the same setting: under ATCTCTAGGTAAGACTAAGTTCAGTGAAGAACGC stands 1.34; under CAAACTAGGTCAGCGGAAGGTCAAAGTCCGCATG, 4.05; under GATACAGGGTCAAGGCCGGAGTACGCGTATTGAT, 3.46.
In turn, GCGTACGGGTCAAAGGTTATAGCATGAATAGAAT showed a PBM binding z-score of 3.78.
CGATCGAGGGCATGAGTTGATAGCAAATGCCGAT yielded a PBM binding z-score of 1.04.
Still for that read-out and setting: under GTACCTAGGTGAATAGGTCGTTGATGAGTAGGCG stands 1.08; under TCTATTAGTTTATTAGGGCAACCGAAACAGCGGA, 1.54.
The same measure, in the same setting: for GCTCGGCGGACAAGGTCAGAGCTTTGTCCGTAGA the value was 2.25; for ACTAGCAGGCCAAGGGTCTCTCAAGATTAGTCCG, -0.234.
The same measure, in the same setting: under GCTGCTAGGTCAGGTTGGTCAGATAACGGGTACG stands 1.84.
GCTAGCAGGCCATTTGAGTCACTCAATGACGGGC showed a PBM binding z-score of 0.249.
For the sequence CGAACGAGGGCATGCGTTGATAGCAAATGCCGAT, the PBM binding z-score was 0.988.
Regarding AATAGCAGGCCAAGTTTGGGTCACTCAAACAAAG, the PBM binding z-score stood at 2.63.
Regarding TCTAGTTCGTCAAAGGTCACACACTCGAAATGCG, the PBM binding z-score came to 4.64.
Turning to ACTTACGGGTCAACGAGGTTATAGTACGCGTATA, the PBM binding z-score was found to be 4.14.
The same measure, in the same setting: under AGAATGAGGGCAATGAGTTGATAGCACGGGTGGC stands 1.59; under ACTAGCAGGCCAAGTTTGGGTCACTGAAACAAAG, 2.71.

The next assay has as its system THRa homodimer (NR concentration 90 nM). The assay is described as above. Summed up: as §1
The sequence ATCGAAATGTCGAGGTGAGTATAGAGAAAGGGAA came in with a PBM binding z-score of 0.217.
Same read-out and setting: under ACTAGCAGGCCCAGTTTGGGTCACTCAAACAAAG stands 0.659; under CCTAGTTGGTCGGGAGGTCACACACCGGATATGA, 2.93; under ATCTCTAGGTAAAGACAGTTCAGTGAATGCAAAT, 0.425.
The same measure, in the same setting: for CCGATTGGGGCAAGGTTACCATAACGCACAGCCA the value was 0.241; for GCTGTTAGGTCAACTGATGGTCAGCTAAAGCTCG, 2.59; for AGAATGAGGTTATACGTAGTTCAGGGAAGAAAGT, 0.588.
The sequence CCTTGTTGGTCAAGGTCACACACGCTATAGGTAC displayed a PBM binding z-score of 4.1.
The same measure, in the same setting: for CGTCCAAGGTCAGAGAGGTCAGTTAATGCCGAGT the value was 2.8.
Still for that read-out and setting: for TCGAGTAGGTCAGGGGCATTCAGAATGGCGTCGA the value was 0.0377; for GCAGACAGGTGAAACGCAGGAAACTCAGGGTGGC, -0.634.
Still for that read-out and setting: for ACTCGGAGAACAAAGGTCAGAGCTACGCCAGTGA the value was 0.0239; for ATCTCTAGGTAAAGATAGATCAGTGAATGCAAAT, -0.214; for CGTCCAAGGGCAAAGGTCAGTGAAGAGATGACGG, 0.298.
Take TCTCGGAGGACACGAACGGTCAGAGCTCGACATC: the PBM binding z-score came out at 0.357.
GCGACTGGGGTATCAGCAGGTTACCATAACTTAA displayed a PBM binding z-score of -0.0503.
Sequence ATCTCTAGGTAAAAAGTTCAGTGAAAGAGAGGAC registered a PBM binding z-score of 0.595.
The sequence CTCGAAAGGTCGGTTAAGGTGAGTATACGGATAA displayed a PBM binding z-score of 2.1.
With GCTGCTAGGTCAGGTTGGTCACCTAACGGGTACG, the PBM binding z-score worked out at 1.04.
Still for that read-out and setting: under GGAACGAGGGCAAAGTTGATAGCATCTGTCGACG stands -0.111; under CCTTACGGGTGACTGACAGGTTATAGCATTTGGA, -0.154; under AATCCAGGGTCATCGTAGGCCAGAGTACGCACAG, 1.86.
On the same count and under the same terms, for ACTAGCAGGCCAAGTCTGGGTCACTCAAACAAAG the value was 0.768.
Still for that read-out and setting: for ATCTCTAGGTAAGACTAAGTTCAGTGAAGAACGC the value was 0.876; for CAAACTAGGTCAGCGGAAGGTCAAAGTCCGCATG, 1.64; for GATACAGGGTCAAGGCCGGAGTACGCGTATTGAT, 1.03.
As for GCGTACGGGTCAAAGGTTATAGCATGAATAGAAT, the PBM binding z-score is -0.479.
Same read-out and setting: under CGATCGAGGGCATGAGTTGATAGCAAATGCCGAT stands -0.645; under GTACCTAGGTGAATAGGTCGTTGATGAGTAGGCG, -0.182.
The sequence TCTATTAGTTTATTAGGGCAACCGAAACAGCGGA gave a PBM binding z-score of 1.62.
In the case of GCTCGGCGGACAAGGTCAGAGCTTTGTCCGTAGA, the PBM binding z-score stood at 0.553.
ACTAGCAGGCCAAGGGTCTCTCAAGATTAGTCCG showed a PBM binding z-score of -0.93.
The sequence GCTGCTAGGTCAGGTTGGTCAGATAACGGGTACG returned a PBM binding z-score of 0.684.
As for GCTAGCAGGCCATTTGAGTCACTCAATGACGGGC, the PBM binding z-score was -1.02.
On to CGAACGAGGGCATGCGTTGATAGCAAATGCCGAT, for which the PBM binding z-score is -0.0968.
The same measure, in the same setting: under AATAGCAGGCCAAGTTTGGGTCACTCAAACAAAG stands 0.748; under TCTAGTTCGTCAAAGGTCACACACTCGAAATGCG, 2.53; under ACTTACGGGTCAACGAGGTTATAGTACGCGTATA, 1.34.
On the same count and under the same terms, under AGAATGAGGGCAATGAGTTGATAGCACGGGTGGC stands 0.363.
The sequence ACTAGCAGGCCAAGTTTGGGTCACTGAAACAAAG showed a PBM binding z-score of 1.29.
